The results in this text go back to PubChem BioAssay (NCATS).

Assay [1] has as its target Lysosomal acid glucosylceramidase (Homo sapiens) (UniProt P04062). In words: Glucocerebrosidase-p2 (AID 348; in the data active = potency below about 10 µM; also: potency is read from the fitted curve at half-maximal effect). The conditions noted are these: purified GBA, blue fluorogenic substrate, 40 min. The method, boiled down: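 Normal human glucocerebrosidase (0.2 nM) with blue fluorogenic substrate (80 uM final) in citrate/phosphate pH 5.9 with 10mM sodium taurocholate, 0.01% tween-20; 40 min RT, NaOH/glycine stop; fluorescence Ex 365/Em 440; AC50 from a titration from 0.6 nM upwards.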

For assay [2], the target named is Cytochrome P450 1A2 (Homo sapiens) (UniProt P05177). The assay is described as follows: p450-cyp1a2 (AID 410; calls by dose curve; also: potency is read from the fitted curve at half-maximal effect). The note with it: recombinant CYP1A2, luciferin-ME demethylation, luminescence; series mostly up to 57 µM. The essentials: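 20nM CYP1A2, 100uM Luciferin-ME (=Km), 100mM KPO4; cpd 10 min RT; +NADPH regen, 60 min RT; stop/detect 20 min; luminescence. Normalized to furafylline 57 uM = full inhibition.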
Cytochrome P450 1A2 (Homo sapiens), sequence (P05177 whole entry, looked up): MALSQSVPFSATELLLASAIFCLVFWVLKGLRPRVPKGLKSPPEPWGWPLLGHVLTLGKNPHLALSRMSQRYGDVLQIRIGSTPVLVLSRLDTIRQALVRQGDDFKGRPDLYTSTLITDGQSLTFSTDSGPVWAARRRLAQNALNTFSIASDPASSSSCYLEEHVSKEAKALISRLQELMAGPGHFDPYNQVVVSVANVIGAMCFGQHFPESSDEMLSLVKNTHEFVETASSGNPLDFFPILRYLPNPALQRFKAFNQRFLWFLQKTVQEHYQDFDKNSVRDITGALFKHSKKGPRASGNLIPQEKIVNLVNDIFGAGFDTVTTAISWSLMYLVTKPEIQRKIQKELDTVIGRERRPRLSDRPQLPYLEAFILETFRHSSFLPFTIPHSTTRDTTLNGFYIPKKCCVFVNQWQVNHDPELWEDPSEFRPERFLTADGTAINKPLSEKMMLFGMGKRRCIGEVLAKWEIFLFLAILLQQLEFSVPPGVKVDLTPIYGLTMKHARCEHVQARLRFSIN

The nature of assay [3]: NFAT Signaling Pathway (AID 444; active = well fitted curve in either direction with a large enough effect, not every such curve was filed as active;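 also: carbachol stimulus at about its EC50 of 1 µM final; % is scaled to controls: 0 for no effect and ±100 for the full control effect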). The conditions noted are these: Jurkat NFAT-bla M1, carbachol, beta-lactamase ratio, 5 h; at 7.69 µM (top of the series) unless noted. The method, boiled down:
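Jurkat cells carrying an NFAT-driven β-lactamase reporter and co-transfected muscarinic M1 receptor were treated with compound plus carbachol (1 uM final, an EC50 level) for 5 h at 37 °C. CCF4 loading followed for 1 h at RT; 460/530 nm ratio gave %activity.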

The nature of assay [4]: Stat Signaling Pathway (AID 446; active = well fitted curve in either direction with a large enough effect, not every such curve was filed as active;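 also: ME-180 cervical cancer cells given 40 pM IL-6 alongside compound; SIE-controlled beta-lactamase reporter measured as 460/530 nm FRET emission ratio; % is scaled to controls: 0 for no effect and ±100 for the full control effect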). The note with it: ME-180 SIE beta-lactamase reporter, IL-6 stimulated, 5 h; at 7.69 µM (top of the series) unless noted. The method, boiled down:
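Emission at 460 and 530 nm (excitation 405 nm) reports SIE-controlled beta-lactamase in ME-180 cells. Cells received compound with 40 pM IL-6 for 5 hrs at 37 C; data scaled between 300 pM IL-6 and 125 nM JAK-inhibitor controls.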

Assay [5] addresses Glucocorticoid receptor (Homo sapiens) (UniProt P04150). The assay is described as follows: GR-GFP Redistribution (AID 450;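 active = compounds whose dose series gives a full or clear partial fitted curve of increased nuclear translocation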; also: potency is read from the fitted curve at half-maximal effect). The conditions noted are these: U2OS GR-GFP nuclear translocation, laser cytometry, 2 h.
Assay [6] has the same target. In words: GR-EFC Redistribution (AID 451; calls by dose curve; also: potency is read from the fitted curve at half-maximal effect). The note with it: CHO-K1 GR-EFC translocation, beta-gal luminescence, 2 h. The essentials:
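CHO-K1 cells stably expressing nuclear-localized β-gal enzyme acceptor and GR fused C-terminally to the enzyme donor fragment; ligand-driven nuclear translocation restores β-gal by complementation. Compounds titrated up to 46 uM final, 2 h at 37 °C; luminescence read.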

Assay [7] has as its target Mitogen-activated protein kinase 10 (Mus musculus) (UniProt Q61831). In words: JNK3 AlphaScreen Assay (AID 530; active = well fitted curve in either direction with a large enough effect, not every such curve was filed as active;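 also: kinase came from lysate of stimulated human HepG2 cells; signal reports phosphorylation of biotinylated GST-cJun 1-79 at Ser73 with 10 µM ATP; % is scaled to controls: 0 for no effect and ±100 for the full control effect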). The conditions noted are these: JNK3 lysate, c-Jun phosphorylation; series mostly up to 57.1 µM. The method, boiled down:
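Biotinylated GST-cJun(1-79) served as substrate for JNK3 in HepG2 lysates stimulated with IL-1beta and TNF-alpha. ATP was 10 uM final, pH 7.6. Ser73 phosphorylation was quantified by AlphaScreen (680 nm excitation).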
For orientation: Alpha assays give light when donor and acceptor beads are brought close together.

Assay [8] addresses Cytochrome P450 2C19 (Homo sapiens) (UniProt P33261). In words: qHTS Assay for Inhibitors and Substrates of Cytochrome P450 2C19 (AID 899). Also: potency is read from the fitted curve at half-maximal effect; nearly all actives have a fitted effect of over 60% in size. The conditions noted are these: recombinant CYP2C19, luciferin-H EGE luminescence; series mostly up to 57.1 µM. The essentials: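 Human CYP2C19 (5nM) with Luciferin-H EGE at 10uM (its KM) in 50mM KPO4 was preincubated with compound for 10 min at 37C. NADPH regeneration started a 60 min 37C reaction. Luciferin was read by luminescence, normalized to 57uM ketoconazole.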

The target in assay [9] is Dual specificity protein kinase CLK4 (Homo sapiens) (UniProt Q9HAZ1). In words: qHTS Assay for Inhibitors of CDC-like Kinase 4 (ADP-FP Assay) (AID 1795). Also: nearly all actives have a fitted effect of over 60% in size. Also: potency is read from the fitted curve at half-maximal effect. The note with it: Transcreener ADP fluorescence polarization; series mostly up to 50 µM. The essentials: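 Recombinant human Clk4 (6.25 nM) phosphorylated RS repeat peptide (100 uM) with 1 uM ATP in Tris pH 7.5/MgCl2/EGTA/DTT/Triton buffer for one hour. ADP was quantified by Transcreener competitive fluorescence polarization against an ADP calibration curve.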
Dual specificity protein kinase CLK4 (Homo sapiens), sequence (Q9HAZ1 whole entry, looked up): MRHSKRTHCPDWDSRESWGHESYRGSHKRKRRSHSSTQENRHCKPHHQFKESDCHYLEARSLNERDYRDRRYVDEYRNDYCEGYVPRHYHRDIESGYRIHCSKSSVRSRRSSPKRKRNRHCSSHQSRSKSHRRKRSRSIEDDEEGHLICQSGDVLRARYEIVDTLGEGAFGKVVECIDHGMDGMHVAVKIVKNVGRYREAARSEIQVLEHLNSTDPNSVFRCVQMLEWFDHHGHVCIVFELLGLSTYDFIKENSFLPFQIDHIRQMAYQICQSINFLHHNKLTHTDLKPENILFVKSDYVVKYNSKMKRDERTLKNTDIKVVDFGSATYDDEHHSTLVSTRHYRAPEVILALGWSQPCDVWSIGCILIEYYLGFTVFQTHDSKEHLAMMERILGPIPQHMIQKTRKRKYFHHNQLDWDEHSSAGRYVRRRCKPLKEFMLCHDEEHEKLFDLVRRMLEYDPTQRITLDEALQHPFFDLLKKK

Assay [10] in a line: Primary qHTS for small molecule stabilizers of the endoplasmic reticulum resident proteome: Secreted ER Calcium Modulated Protein (SERCaMP) assay (AID 1508630). Also: % is scaled to controls: 0 for no effect and ±100 for the full control effect. The note with it: SH-SY5Y GLuc-SERCaMP (Gaussia luciferase released on ER calcium loss) secretion, thapsigargin, luminescence; series mostly up to 38.4 µM. The method, boiled down: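 The SH-SY5Y reporter protocol was run at 3 concentrations up to 38.3 uM (primary) or 11 concentrations (follow-up): 16 h compound, 100 nM thapsigargin for 4 h, then extracellular luciferase luminescence.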

Assay [11] addresses Cytochrome P450 2C9 (Homo sapiens) (UniProt P11712). The assay is described as follows: qHTS Assay for Inhibitors and Substrates of Cytochrome P450 2C9 (AID 883). Also: potency is read from the fitted curve at half-maximal effect; nearly all actives have a fitted effect of over 60% in size. The note with it: recombinant CYP2C9, luciferin-H luminescence, 60 min; series mostly up to 57.1 µM. The method, boiled down:
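Human CYP2C9 (10nM) hydroxylated Luciferin-H (100uM, at its KM) to luciferin in 25mM KPO4. Compound was preincubated 10 min at 37C, then NADPH regeneration started a 60 min reaction at 37C. Luminescence was read after detection reagent, normalized to 57uM sulphaphenazole.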
Background: Quantitative high-throughput screening tests each substance at several concentrations.

Assay [12] concerns the target Cytochrome P450 3A4 (Homo sapiens) (UniProt P08684). In words: qHTS Assay for Inhibitors and Substrates of Cytochrome P450 3A4 (AID 884). Also: potency is read from the fitted curve at half-maximal effect; nearly all actives have a fitted effect of over 50% in size. The conditions noted are these: recombinant CYP3A4, Luciferin-PPXE luminescence; series mostly up to 57.1 µM. The method, boiled down:
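Luminescent readout of luciferin produced by CYP3A4 (20 nM) dealkylation of Luciferin-PPXE, 25 uM (its KM). NADPH-driven reaction ran 60 min at RT after 10 min compound preincubation; data scaled to 57 uM ketoconazole as 100% inhibition.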

Assay [13] has the same target. In words: qHTS Assay for Activators of Cytochrome P450 3A4 (AID 885). Also: nearly all actives have a fitted effect of over 65% in size. The note with it: recombinant CYP3A4, Luciferin-PPXE luminescence, 60 min; series mostly up to 57.1 µM. The essentials: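 Activators are scored by enhanced luminescence from CYP3A4 conversion of luciferin-PPXE (25uM, equal to KM) to luciferin, after 60 min at RT with an NADPH-regenerating system.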

The target in assay [14] is Ubiquitin carboxyl-terminal hydrolase 1 (Homo sapiens) (UniProt O94782). The assay is described as follows: Inhibitors of USP1/UAF1: Pilot qHTS (AID 504865). Also: nearly all actives have a fitted effect of over 35% in size. Also: potency is read from the fitted curve at half-maximal effect. The conditions noted are these: purified USP1/UAF1, Ub-rhodamine cleavage fluorescence; series mostly up to 54.9 µM. The method, boiled down:
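USP1/UAF1 complex (1nM) preincubated with compound 15 min at room temperature, then Ub-Rho substrate (150nM final) added. Fluorescence read kinetically at 480/540 nm, 6 reads every 60 seconds. Buffer: 50mM HEPES pH 7.8, 0.5mM EDTA, 0.1 mg/ml BSA, 1mM TCEP, 0.01% Tween-20.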

Assay [15] can be described thus: AP1 Signaling Pathway (AID 357; active = well fitted curve in either direction with a large enough effect, not every such curve was filed as active; also: % is scaled to controls: 0 for no effect and ±100 for the full control effect). The note with it: ME-180 AP-1-bla reporter, EGF-induced, beta-lactamase ratio, 5 h; at 7.69 µM (top of the series) unless noted. The essentials: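 AP-1-bla ME-180 cells, Opti-MEM + 0.5% dialyzed FBS, plated overnight 37 °C. Cpd titration + EC50 EGF, 5 h 37 °C. CCF4 2.5 h RT; ex 405, em 460/530 ratio → %activity, AC50.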
The target of assay [16] is 3',5'-cyclic-AMP phosphodiesterase 4B (Homo sapiens) (UniProt Q07343). In words: qHTS Assay for Inhibitors of PDE-IV (AID 607; active = well fitted activation curve with a large enough effect in the main read-out, with a control signal flat, not every such curve was filed as active; also: % of control where 0% means no effect). The conditions noted are these: HEK293 ACTOne CNG channel cells, membrane potential fluorescence; series mostly up to 22.9 µM. The essentials: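 The readout is membrane depolarisation from a cAMP-sensing CNG channel, detected with a potential dye at ex 535/em 590. Cells were HEK293-derived (endogenous PDE-IV) at 1000 cells/well, titrated up to 22.9 uM final.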
3',5'-cyclic-AMP phosphodiesterase 4B (Homo sapiens), sequence (Q07343 whole entry, looked up): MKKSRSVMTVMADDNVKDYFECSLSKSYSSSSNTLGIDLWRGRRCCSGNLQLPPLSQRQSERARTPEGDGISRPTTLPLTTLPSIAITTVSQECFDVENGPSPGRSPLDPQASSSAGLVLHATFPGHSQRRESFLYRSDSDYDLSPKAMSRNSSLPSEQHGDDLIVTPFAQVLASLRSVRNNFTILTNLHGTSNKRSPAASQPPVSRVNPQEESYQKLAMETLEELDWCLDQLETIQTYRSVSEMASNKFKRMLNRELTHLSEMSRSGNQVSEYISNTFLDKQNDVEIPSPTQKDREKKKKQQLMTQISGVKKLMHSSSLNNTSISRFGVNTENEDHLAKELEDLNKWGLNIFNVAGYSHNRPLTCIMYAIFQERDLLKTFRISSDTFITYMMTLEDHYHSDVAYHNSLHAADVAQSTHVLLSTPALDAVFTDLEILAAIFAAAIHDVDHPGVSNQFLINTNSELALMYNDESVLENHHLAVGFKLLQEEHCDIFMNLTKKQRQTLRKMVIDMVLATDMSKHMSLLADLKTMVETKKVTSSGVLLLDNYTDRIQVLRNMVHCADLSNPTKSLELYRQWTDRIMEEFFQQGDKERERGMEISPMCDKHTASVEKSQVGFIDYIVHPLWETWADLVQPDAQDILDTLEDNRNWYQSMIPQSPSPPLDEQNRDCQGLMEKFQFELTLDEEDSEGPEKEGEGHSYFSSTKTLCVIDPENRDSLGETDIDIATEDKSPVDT

A short description of assay [17]: qHTS Assay for Identification of Small Molecule Agonists for Hypoxia Response Element Signaling Pathway (AID 914; active = well fitted activation curve with a large enough effect in the signal ratio, with a control signal flat, not every such curve was filed as active; the % refers to the signal ratio; also: % of control where 0% means no effect). The note with it: ME-180 (cervical carcinoma) HRE-bla reporter, beta-lactamase ratio, CoCl2, 17 h; activation: hits give high values. The essentials:
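HRE-bla ME-180 cells, overnight plating in Opti-MEM with 0.5% dialyzed FBS; cpd titration + EC50 CoCl2, 17 h, 37 degrees Celsius; CCF4 2.5 h RT; 460/530 nm ratio; AC50.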

Values without a mark were called inactive. Records with an inconclusive call do not appear. The source made the active and inactive calls. Unless noted, calls follow the shape of the dose curve; as a rule, active = well fitted curve in the direction sought with a large enough effect; inconclusive = small, poorly fitted or top-dose-only effect, or another doubt; inactive = no such curve, though single readings can be large; an effect the other way counts as inactive or inconclusive.

Glucocorticoid receptor (Homo sapiens), sequence (P04150 whole entry, looked up): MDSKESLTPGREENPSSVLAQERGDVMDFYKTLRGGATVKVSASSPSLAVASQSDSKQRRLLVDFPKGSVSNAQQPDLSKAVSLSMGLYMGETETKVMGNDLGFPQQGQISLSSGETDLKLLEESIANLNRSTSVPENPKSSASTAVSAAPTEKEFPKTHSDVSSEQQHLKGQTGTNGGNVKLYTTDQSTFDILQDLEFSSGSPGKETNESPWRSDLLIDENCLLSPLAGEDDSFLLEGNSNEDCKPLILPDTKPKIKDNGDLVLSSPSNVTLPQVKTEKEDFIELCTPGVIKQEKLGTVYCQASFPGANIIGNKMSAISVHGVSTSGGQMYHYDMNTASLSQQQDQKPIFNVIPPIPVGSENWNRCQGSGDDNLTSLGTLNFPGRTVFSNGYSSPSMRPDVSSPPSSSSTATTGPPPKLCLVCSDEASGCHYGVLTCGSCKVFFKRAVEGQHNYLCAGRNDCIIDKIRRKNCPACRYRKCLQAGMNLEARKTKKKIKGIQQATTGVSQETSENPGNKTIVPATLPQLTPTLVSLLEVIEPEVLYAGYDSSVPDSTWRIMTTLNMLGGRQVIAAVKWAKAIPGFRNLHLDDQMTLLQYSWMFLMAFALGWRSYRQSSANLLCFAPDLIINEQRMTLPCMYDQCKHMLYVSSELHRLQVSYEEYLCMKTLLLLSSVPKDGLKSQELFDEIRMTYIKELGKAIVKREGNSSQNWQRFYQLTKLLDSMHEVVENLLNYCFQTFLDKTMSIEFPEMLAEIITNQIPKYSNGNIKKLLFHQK
Cytochrome P450 3A4 (Homo sapiens), sequence (P08684 whole entry, looked up): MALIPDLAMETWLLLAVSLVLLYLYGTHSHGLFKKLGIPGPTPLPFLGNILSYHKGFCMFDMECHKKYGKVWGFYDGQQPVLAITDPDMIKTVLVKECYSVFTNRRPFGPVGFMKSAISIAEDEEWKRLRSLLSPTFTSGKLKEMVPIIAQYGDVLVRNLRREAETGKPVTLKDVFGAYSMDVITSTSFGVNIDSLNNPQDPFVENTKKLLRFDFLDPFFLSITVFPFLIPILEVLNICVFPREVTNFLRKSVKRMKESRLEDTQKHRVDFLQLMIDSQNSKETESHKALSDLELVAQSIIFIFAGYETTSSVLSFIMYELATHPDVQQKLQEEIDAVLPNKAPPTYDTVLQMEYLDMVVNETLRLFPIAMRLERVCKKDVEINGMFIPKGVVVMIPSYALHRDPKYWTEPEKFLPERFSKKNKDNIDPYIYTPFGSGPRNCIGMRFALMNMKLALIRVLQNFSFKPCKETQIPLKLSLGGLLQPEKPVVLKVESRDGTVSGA
Lysosomal acid glucosylceramidase (Homo sapiens), sequence (P04062 whole entry, looked up): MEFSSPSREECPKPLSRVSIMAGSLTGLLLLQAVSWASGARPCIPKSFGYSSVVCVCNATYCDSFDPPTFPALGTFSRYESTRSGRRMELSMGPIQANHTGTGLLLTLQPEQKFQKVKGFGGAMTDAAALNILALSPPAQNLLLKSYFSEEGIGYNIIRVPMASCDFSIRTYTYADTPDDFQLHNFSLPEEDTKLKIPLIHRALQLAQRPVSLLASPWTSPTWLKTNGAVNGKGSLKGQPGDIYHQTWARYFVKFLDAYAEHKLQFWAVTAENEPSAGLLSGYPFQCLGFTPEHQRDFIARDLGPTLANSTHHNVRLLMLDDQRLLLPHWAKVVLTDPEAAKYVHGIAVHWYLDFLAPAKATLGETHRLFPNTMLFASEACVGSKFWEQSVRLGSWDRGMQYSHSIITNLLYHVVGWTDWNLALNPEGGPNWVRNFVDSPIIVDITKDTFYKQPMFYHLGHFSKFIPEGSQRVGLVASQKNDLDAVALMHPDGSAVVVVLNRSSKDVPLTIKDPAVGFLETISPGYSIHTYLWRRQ
Cytochrome P450 2C19 (Homo sapiens), sequence (P33261 whole entry, looked up): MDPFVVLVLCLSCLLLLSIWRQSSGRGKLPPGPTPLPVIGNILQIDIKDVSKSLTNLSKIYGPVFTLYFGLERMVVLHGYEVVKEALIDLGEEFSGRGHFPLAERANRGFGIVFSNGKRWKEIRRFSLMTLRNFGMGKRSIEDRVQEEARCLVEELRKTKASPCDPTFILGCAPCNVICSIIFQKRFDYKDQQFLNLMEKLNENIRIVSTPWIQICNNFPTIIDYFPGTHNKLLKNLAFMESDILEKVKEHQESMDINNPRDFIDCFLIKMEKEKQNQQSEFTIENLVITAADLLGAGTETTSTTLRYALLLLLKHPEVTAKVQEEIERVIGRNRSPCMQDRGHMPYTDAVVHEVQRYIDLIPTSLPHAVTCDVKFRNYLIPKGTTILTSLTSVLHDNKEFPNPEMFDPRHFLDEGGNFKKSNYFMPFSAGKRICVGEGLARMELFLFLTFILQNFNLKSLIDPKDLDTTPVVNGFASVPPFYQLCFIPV
Ubiquitin carboxyl-terminal hydrolase 1 (Homo sapiens), sequence (O94782 whole entry, looked up): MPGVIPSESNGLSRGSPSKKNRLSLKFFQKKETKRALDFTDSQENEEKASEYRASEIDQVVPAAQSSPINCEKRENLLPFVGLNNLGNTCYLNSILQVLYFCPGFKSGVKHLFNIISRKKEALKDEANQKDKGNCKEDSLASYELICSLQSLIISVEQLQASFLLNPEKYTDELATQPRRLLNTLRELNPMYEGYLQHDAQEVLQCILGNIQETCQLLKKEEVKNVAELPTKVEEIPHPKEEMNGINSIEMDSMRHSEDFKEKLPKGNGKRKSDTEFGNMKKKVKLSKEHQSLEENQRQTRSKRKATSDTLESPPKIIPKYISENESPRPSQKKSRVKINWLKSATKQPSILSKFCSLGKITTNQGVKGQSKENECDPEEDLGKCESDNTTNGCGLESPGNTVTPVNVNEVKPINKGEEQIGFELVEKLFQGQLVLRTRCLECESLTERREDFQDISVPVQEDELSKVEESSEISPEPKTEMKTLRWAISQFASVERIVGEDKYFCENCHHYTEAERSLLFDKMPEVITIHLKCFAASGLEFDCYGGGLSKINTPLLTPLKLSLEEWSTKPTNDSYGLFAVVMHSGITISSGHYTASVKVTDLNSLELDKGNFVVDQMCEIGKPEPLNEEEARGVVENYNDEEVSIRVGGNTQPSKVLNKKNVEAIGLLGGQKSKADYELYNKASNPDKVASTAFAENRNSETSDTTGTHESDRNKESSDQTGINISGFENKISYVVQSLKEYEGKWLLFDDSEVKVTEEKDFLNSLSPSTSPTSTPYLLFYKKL

As for `COc1ccccc1-c1cc(Nc2ccc(F)cc2)ncn1`, the Potency in assay [1] was > 11.4 µM; in [2], 2 µM (active); in assay [5], > 46 µM; in assay [6], > 46 µM; in assay [8] it was 7.94 µM (active). In addition, in assay [3], the activity change, negative = inhibition was -14.1%. Also, in [4], the activity, negative = inhibition is -19.9%. Besides, the Potency result in [7] and in [9] was “inactive” throughout. Also, in assay [10], the result was inactive.
Regarding `COc1ccc2[nH]cc(CCNc3nc(-c4ccc(N(C)C)cc4)nc4ccccc34)c2c1`, the Potency in [1] is 0.554 µM (active); in [2], 1.26 µM (active); in assay [5], > 46 µM; in [6] it was > 46 µM; in [11], 0.398 µM (active); in assay [12], 2.51 µM (active). Besides, in assay [8], the Potency was 7.94 µM (active). For the same compound, the Potency entry in [13], in [9] and in [14] was “inactive” each time. In addition, the result in [10] was inactive.
For `Cc1cnc(CNc2ncnc3ccc(-c4ccc(C(=O)N(C)C)cc4)cc23)cn1`, the Potency in assay [1] was > 11.4 µM; in [5], > 46 µM; in [6], > 46 µM. The activity change, negative = inhibition was -13.6% in [15] and 9.3% in [3]. The activity, negative = inhibition in [4] is -5.52%. For the same compound, the Potency result in assay [7], in assay [16], in assay [9] and in [14] was “inactive” in each case. Further, the result in [10] was inactive.
Consider `CN(Cc1ccco1)c1ncncc1-c1ccc2c(c1)OCO2`, for which the Potency in assay [1] was > 11.4 µM; in assay [2] it was 0.2 µM (active); in assay [5], > 46 µM; in assay [6] it was > 46 µM; in assay [12], 1.26 µM (active); in assay [8], 0.126 µM (active). Moreover, in assay [15], the activity change, negative = inhibition was 1.93%. The activity, negative = inhibition in assay [4] is -2.55%. In addition, the Potency result in assay [7], in assay [13], in assay [9] and in assay [14] was “inactive” throughout. Moreover, the activation in assay [17] is 4.7%. Also, the outcome in [10] was inactive.
Take `N#Cc1cccc(-c2cncnc2NCCc2cnc[nH]2)c1`: the Potency was > 11.4 µM in assay [1], > 46 µM in assay [5] and > 46 µM in assay [6]. For the same compound, the activity change, negative = inhibition in [3] was 4.36%. Besides, the activity, negative = inhibition in assay [4] is -1.18%. Further, the Potency result in assay [7], in assay [16], in assay [9] and in [14] was “inactive” in each case. Moreover, the outcome in assay [10] was inactive.
As to `COc1ccc2[nH]cc(CCNc3cc(-c4ccccc4CN(C)C)ncn3)c2c1`, the activity change, negative = inhibition was 14.9% in assay [15] and -12.7% in assay [3]. For the same compound, the activity, negative = inhibition in assay [4] is 6.88%. Further, the Potency in assay [5] and in assay [6] was > 46 µM throughout. For the same compound, the Potency result in [7], in assay [16], in assay [9] and in [14] was “inactive” in each case. Further, the result in assay [10] was inactive.
Regarding `COc1ccccc1-c1nc(NCc2cccs2)c2ccccc2n1`, the Potency in [1] was > 11.4 µM; in assay [2] it was 0.631 µM (active); in assay [5], > 46 µM; in assay [6], > 46 µM; in assay [14], 15.8 µM (active). Further, in assay [3], the activity change, negative = inhibition is -14.6%. Further, the activity, negative = inhibition in assay [4] is 21.2%. The Potency result in assay [7], in assay [13] and in [9] was “inactive” in each case. Also, in assay [10], the result was inactive.
Turning to `CN(C)C(=O)c1ccc(-c2ccc3ncnc(N(C)Cc4ccco4)c3c2)cc1`, the Potency is > 11.4 µM in assay [1], > 46 µM in assay [5], > 46 µM in assay [6] and 7.08 µM (active) in [9]. Moreover, the activity change, negative = inhibition in assay [3] is 8.43%. The activity, negative = inhibition in assay [4] was -9.98%. In addition, the Potency entry in assay [7] and in assay [14] was “inactive” in each case. In addition, the outcome in assay [10] was inactive.
